Legend:
Assay in all cases: DAPPL (digital affinity profiling via proximity ligation, sequencing); 10 mM Tris-HCl pH 7.5, 50 mM NaCl, 1 mM DTT, 4% glycerol, room temperature, 30 min; GST-TFs on glutathione beads, 16-mer random dsDNA library, 0.1% formaldehyde crosslink after washing; high values mean tight binding
[1] = target: T1, FEV (Homo sapiens, UniProt Q99581 1-238); details: protein: recombinant; tags: N-terminal GST; dsDNA, one strand shown
T1 sequence: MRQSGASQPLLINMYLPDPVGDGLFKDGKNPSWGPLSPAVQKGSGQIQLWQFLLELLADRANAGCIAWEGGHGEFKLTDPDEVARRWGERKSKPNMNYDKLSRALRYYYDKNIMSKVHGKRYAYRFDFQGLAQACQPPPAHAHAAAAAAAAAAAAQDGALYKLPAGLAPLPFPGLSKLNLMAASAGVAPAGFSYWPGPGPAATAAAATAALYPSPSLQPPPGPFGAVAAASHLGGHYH
Procedure, shortened: (§1)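 Beads coated with glutathione captured GST-fused human transcription factors that had been expressed in yeast, and the factors were then given DNA barcodes and pooled with a tag-only sample. The pools were incubated with 200 nmole of a random double-stranded 16-mer DNA library in Tris/NaCl/DTT/glycerol buffer for 30 min at room temperature, washed, crosslinked with 0.1% formaldehyde and proximity-ligated with BsaI/T4 ligase at 37 °C for 1 h. PCR amplification and Illumina NextSeq500 sequencing came last. Binding signal is each hexamer's read frequency for a factor divided by its frequency for the tag-only sample.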

[2] = target: ETV5 (Homo sapiens, UniProt P41161 1-510); details: protein: recombinant; tags: N-terminal GST; dsDNA, one strand shown
Chain of ETV5 (P41161 whole entry): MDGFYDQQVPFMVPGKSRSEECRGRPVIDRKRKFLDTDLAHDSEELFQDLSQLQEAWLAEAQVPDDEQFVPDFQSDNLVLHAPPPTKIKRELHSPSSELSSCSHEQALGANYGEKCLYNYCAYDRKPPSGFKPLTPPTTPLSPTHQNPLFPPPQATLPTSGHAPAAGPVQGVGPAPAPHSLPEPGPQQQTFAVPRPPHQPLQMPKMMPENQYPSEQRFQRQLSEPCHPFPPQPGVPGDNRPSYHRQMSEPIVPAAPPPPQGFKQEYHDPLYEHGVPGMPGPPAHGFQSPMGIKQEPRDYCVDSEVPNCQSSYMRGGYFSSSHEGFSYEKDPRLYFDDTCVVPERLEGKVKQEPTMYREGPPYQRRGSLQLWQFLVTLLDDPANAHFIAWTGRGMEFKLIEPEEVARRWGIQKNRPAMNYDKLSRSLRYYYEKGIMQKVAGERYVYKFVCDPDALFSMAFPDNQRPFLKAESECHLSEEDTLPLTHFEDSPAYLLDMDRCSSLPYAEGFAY
Procedure, shortened: as §1

[3] = target: HSF1 (Homo sapiens, UniProt Q00613 1-529); details: protein: recombinant; tags: N-terminal GST; chain copies: 3; dsDNA, one strand shown
Chain of HSF1 (Q00613 whole entry): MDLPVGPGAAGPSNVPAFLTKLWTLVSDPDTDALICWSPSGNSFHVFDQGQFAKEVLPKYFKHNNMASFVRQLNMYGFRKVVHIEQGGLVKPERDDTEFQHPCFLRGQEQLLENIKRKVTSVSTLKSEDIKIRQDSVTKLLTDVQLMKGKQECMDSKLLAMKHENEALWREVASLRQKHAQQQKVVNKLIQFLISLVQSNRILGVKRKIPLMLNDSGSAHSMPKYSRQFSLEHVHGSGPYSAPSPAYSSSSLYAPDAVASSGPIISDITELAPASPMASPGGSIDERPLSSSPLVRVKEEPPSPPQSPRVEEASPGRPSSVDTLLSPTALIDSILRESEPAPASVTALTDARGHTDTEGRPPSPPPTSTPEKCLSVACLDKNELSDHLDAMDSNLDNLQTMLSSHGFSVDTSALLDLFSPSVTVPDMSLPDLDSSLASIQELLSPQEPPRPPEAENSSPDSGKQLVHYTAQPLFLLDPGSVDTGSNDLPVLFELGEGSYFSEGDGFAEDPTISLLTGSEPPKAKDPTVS
Procedure, shortened: as §1

[4] = target: T2, SPIC (Homo sapiens, UniProt Q8N5J4 1-248); details: protein: recombinant; tags: N-terminal GST; dsDNA, one strand shown
T2 sequence: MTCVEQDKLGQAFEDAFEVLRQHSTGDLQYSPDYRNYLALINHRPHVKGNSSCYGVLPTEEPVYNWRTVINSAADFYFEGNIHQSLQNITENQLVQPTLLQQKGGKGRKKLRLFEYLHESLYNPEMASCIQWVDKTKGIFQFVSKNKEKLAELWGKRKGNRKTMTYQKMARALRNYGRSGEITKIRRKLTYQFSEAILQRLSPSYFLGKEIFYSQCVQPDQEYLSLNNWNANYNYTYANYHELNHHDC
Procedure, shortened: as §1

[5] = target: ELF4 (Homo sapiens, UniProt Q99607 1-663); details: protein: recombinant; tags: N-terminal GST; dsDNA, one strand shown
Chain of ELF4 (Q99607 whole entry): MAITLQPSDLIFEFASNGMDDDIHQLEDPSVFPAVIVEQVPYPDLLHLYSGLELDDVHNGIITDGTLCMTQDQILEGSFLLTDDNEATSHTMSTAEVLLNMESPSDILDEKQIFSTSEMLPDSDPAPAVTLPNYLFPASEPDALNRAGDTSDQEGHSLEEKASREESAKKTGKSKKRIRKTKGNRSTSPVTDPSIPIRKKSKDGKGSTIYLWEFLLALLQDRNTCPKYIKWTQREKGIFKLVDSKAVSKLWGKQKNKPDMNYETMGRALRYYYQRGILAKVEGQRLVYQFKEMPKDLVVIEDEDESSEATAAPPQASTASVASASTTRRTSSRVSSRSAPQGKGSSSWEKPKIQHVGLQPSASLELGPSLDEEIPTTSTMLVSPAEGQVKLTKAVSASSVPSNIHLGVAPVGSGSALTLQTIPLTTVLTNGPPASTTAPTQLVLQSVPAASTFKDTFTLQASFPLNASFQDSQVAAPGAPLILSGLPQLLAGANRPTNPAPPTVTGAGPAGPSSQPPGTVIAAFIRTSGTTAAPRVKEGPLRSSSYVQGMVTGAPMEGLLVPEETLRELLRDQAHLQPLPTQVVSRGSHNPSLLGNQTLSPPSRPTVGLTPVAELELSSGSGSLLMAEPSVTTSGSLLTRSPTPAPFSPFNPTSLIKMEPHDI
Procedure, shortened: as §1

[6] = target: T3, ELK4 (Homo sapiens, UniProt P28324-2 1-405); details: protein: recombinant; tags: N-terminal GST; dsDNA, one strand shown
T3 sequence: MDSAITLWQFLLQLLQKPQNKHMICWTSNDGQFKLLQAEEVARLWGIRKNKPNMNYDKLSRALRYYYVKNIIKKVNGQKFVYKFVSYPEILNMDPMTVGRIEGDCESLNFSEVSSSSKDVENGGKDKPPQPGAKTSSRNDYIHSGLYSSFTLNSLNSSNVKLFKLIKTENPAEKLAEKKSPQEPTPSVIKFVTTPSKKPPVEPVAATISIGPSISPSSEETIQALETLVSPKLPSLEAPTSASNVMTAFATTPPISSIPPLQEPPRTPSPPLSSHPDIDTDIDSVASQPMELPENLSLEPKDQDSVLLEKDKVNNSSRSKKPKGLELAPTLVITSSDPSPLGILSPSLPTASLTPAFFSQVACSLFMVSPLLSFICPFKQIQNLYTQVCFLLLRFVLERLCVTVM
Procedure, shortened: as §1

[7] = target: T4, ETV2 (Homo sapiens, UniProt O00321 1-342); details: protein: recombinant; tags: N-terminal GST; dsDNA, one strand shown
T4 sequence: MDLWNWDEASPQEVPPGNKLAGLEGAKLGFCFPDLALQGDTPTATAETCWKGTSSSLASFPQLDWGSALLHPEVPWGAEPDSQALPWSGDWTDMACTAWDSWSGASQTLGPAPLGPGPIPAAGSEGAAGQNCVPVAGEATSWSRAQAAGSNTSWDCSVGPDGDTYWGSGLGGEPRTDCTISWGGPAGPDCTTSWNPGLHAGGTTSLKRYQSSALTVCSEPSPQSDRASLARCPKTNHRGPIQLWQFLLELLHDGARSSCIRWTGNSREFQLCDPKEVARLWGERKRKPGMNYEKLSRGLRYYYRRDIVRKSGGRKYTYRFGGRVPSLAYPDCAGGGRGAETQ
Procedure, shortened: as §1

[8] = target: T5, ELF3 (Homo sapiens, UniProt P78545 1-371); details: protein: recombinant; tags: N-terminal GST; dsDNA, one strand shown
T5 sequence: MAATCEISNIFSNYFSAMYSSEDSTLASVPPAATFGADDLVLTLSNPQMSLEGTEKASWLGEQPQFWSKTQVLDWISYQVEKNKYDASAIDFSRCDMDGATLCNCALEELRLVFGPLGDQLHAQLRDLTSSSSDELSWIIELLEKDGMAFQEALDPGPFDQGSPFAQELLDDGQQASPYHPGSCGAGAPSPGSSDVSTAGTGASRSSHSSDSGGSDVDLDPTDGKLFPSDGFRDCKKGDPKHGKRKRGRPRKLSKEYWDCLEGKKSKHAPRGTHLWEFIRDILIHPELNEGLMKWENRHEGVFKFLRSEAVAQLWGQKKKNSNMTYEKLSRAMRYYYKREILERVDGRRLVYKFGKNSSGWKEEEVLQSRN
Procedure, shortened: as §1

[9] = target: CRX (Homo sapiens, UniProt O43186 1-299); details: protein: recombinant; tags: N-terminal GST; dsDNA, one strand shown
Chain of CRX (O43186 whole entry): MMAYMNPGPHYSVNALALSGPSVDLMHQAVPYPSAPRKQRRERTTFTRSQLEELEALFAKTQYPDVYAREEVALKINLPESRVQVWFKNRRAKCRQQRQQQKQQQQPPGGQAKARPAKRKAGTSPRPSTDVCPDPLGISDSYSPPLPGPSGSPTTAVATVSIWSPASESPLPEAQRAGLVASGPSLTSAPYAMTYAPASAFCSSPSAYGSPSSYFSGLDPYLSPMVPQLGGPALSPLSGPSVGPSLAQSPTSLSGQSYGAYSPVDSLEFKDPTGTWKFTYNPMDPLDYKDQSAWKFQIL
Procedure, shortened: as §1

[10] = target: ETV1 (Homo sapiens, UniProt P50549 1-477); details: protein: recombinant; tags: N-terminal GST; dsDNA, one strand shown
Chain of ETV1 (P50549 whole entry): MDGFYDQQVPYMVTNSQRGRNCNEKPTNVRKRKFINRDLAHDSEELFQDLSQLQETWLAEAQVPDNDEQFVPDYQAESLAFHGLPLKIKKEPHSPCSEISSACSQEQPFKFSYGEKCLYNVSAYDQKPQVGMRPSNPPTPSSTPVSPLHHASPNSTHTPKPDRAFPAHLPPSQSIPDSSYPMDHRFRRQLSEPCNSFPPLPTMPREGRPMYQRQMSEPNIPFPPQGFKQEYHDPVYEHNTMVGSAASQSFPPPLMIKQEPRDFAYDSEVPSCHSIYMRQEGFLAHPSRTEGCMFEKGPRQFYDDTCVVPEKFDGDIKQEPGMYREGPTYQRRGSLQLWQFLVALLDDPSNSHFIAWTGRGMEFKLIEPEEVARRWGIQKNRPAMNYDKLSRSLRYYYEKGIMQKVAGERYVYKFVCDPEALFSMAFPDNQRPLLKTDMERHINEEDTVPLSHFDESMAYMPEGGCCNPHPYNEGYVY
Procedure, shortened: as §1

[11] = target: T6, ERF (Homo sapiens, UniProt P50548 1-548); details: protein: recombinant; tags: N-terminal GST; dsDNA, one strand shown
T6 sequence: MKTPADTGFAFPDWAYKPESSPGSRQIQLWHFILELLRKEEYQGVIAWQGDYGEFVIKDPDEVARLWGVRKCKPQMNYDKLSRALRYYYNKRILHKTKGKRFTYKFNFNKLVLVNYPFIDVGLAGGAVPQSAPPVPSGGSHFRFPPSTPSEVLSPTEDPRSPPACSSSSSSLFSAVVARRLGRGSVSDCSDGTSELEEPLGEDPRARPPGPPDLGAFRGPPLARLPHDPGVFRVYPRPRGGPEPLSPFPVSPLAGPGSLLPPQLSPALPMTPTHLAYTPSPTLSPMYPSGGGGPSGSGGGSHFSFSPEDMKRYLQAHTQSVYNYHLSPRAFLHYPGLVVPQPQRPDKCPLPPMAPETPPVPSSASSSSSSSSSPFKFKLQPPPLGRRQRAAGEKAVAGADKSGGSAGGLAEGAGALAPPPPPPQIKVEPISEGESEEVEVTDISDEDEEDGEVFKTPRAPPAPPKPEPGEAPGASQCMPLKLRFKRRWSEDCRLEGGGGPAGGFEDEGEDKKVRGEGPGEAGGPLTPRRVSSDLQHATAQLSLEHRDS
Procedure, shortened: as §1

[12] = target: T7, ETV3L (Homo sapiens, UniProt Q6ZN32 1-361); details: protein: recombinant; tags: N-terminal GST; dsDNA, one strand shown
T7 sequence: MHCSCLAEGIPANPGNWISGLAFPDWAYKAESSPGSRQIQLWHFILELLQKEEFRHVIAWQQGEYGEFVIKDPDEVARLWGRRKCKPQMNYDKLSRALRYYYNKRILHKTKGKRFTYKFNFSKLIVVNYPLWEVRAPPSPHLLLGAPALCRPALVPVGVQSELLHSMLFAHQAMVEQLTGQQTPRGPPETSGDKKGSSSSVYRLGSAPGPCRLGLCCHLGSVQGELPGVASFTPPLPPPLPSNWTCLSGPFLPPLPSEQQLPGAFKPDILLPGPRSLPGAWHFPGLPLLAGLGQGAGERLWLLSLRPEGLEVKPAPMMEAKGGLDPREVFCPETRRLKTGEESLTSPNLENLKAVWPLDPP
Procedure, shortened: as §1

[13] = target: T8, ETS2 (Homo sapiens, UniProt P15036 1-469); details: protein: recombinant; tags: N-terminal GST; dsDNA, one strand shown
T8 sequence: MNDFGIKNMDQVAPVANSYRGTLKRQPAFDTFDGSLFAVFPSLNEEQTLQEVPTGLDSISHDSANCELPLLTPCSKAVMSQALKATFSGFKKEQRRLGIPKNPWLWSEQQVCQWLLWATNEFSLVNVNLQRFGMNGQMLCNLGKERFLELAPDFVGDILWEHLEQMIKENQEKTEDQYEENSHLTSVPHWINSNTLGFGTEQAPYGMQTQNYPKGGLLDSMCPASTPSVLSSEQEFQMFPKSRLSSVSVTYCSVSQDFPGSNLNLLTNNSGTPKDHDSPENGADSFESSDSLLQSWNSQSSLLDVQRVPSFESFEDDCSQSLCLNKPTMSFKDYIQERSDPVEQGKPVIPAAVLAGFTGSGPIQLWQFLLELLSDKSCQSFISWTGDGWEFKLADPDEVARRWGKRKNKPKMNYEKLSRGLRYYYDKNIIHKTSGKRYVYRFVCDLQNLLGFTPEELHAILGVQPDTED
Procedure, shortened: as §1

[14] = target: T9, SPDEF (Homo sapiens, UniProt O95238 1-335); details: protein: recombinant; tags: N-terminal GST; dsDNA, one strand shown
T9 sequence: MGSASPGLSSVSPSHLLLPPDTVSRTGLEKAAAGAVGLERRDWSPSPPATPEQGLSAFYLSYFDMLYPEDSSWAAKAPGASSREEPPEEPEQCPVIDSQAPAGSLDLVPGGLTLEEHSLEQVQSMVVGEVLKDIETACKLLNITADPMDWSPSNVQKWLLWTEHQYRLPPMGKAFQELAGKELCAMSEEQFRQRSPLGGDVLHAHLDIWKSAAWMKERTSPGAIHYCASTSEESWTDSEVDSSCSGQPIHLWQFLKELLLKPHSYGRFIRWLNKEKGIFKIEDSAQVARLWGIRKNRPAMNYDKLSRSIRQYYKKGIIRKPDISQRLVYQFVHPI
Procedure, shortened: as §1

[15] = target: T10, ETV7 (Homo sapiens, UniProt Q9Y603 1-341); details: protein: recombinant; tags: N-terminal GST; dsDNA, one strand shown
T10 sequence: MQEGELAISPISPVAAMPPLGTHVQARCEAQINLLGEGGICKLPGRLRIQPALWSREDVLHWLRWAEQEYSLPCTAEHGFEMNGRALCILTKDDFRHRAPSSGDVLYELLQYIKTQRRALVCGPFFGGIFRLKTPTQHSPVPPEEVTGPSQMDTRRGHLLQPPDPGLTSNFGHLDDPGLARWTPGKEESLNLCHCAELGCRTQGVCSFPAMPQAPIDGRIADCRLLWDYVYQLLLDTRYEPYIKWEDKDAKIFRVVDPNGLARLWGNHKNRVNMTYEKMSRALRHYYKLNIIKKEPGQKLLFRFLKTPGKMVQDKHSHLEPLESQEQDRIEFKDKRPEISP
Procedure, shortened: as §1

[16] = target: T11, ELF5 (Homo sapiens, UniProt Q9UKW6-2 1-255); details: protein: recombinant; tags: N-terminal GST; dsDNA, one strand shown
T11 sequence: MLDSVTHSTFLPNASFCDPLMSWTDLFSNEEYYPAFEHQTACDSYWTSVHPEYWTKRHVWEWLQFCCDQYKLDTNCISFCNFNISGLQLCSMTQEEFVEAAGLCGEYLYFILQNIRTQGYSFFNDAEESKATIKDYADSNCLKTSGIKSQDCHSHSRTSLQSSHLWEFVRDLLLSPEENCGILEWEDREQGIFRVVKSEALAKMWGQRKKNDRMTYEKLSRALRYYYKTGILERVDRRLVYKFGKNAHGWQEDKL
Procedure, shortened: as §1

[17] = target: T12, ETV3 (Homo sapiens, UniProt P41162-2 1-143); details: protein: recombinant; tags: N-terminal GST; dsDNA, one strand shown
T12 sequence: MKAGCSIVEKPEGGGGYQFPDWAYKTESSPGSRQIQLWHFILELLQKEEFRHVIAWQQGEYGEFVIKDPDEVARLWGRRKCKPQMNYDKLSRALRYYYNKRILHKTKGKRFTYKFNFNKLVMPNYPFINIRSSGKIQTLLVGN
Procedure, shortened: as §1

[18] = target: ETV6 (Homo sapiens, UniProt P41212 1-452); details: protein: recombinant; tags: N-terminal GST; dsDNA, one strand shown
Chain of ETV6 (P41212 whole entry): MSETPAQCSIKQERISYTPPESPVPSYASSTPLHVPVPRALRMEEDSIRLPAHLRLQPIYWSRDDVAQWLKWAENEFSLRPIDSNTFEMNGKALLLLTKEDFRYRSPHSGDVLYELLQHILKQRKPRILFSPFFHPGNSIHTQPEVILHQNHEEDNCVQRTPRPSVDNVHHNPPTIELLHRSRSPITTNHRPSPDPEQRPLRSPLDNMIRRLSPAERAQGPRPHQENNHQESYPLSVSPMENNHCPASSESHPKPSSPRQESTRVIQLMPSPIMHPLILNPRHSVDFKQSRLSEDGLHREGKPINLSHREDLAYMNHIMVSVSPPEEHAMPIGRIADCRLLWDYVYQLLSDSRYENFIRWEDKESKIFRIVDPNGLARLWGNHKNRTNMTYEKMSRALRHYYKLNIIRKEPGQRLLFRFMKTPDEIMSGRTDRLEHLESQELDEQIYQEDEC
Procedure, shortened: as §1

For TATCAC, the binding signal [1] was 1.21 fold enrichment (6-mer frequency, TF over GST control), the binding signal [2] was 1.24 fold enrichment (6-mer frequency, TF over GST control) and the binding signal [3] was 1.14 fold enrichment (6-mer frequency, TF over GST control). For the same sequence, the binding signal [4] was 1.17 fold enrichment (6-mer frequency, TF over GST control), the binding signal [5] was 1.24 fold enrichment (6-mer frequency, TF over GST control) and the binding signal [6] was 1.18 fold enrichment (6-mer frequency, TF over GST control). For the same sequence, the binding signal [7] was 1.34 fold enrichment (6-mer frequency, TF over GST control), the binding signal [8] was 1.25 fold enrichment (6-mer frequency, TF over GST control) and the binding signal [9] was 1.35 fold enrichment (6-mer frequency, TF over GST control). For the same sequence, the binding signal [10] was 1.17 fold enrichment (6-mer frequency, TF over GST control), the binding signal [11] was 1.19 fold enrichment (6-mer frequency, TF over GST control) and the binding signal [12] was 1.23 fold enrichment (6-mer frequency, TF over GST control). For the same sequence, the binding signal [13] was 1.2 fold enrichment (6-mer frequency, TF over GST control), the binding signal [14] was 1.25 fold enrichment (6-mer frequency, TF over GST control) and the binding signal [15] was 1.14 fold enrichment (6-mer frequency, TF over GST control). The binding signal [16] was 1.14 fold enrichment (6-mer frequency, TF over GST control), the binding signal [17] was 1.19 fold enrichment (6-mer frequency, TF over GST control) and the binding signal [18] was 1.25 fold enrichment (6-mer frequency, TF over GST control).
